According to PubChem BioAssay (EPA / NIEHS):
Records with an inconclusive call do not appear. Calls of active or inactive are those of the source. How the source made its calls, unless noted: active means hit-call score of the fitted dose curve at least 0.9, where 1 is the maximum; inactive means score below 0.9.

How the values were obtained:
[1] = read-out: Phosphatase and tensin (PTEN), PTEN (gene 5728); experiment: LTEA_HepaRG_PTEN: Life Technologies and Expression Analysis (LTEA) Assay for Phosphatase and tensin (PTEN) using HepaRG (AID 2283523); details: mRNA level, 48 h; actives raise or lower the signal
In short: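 HepaRG, 48 h exposure, 8-pt half-log series from 100 uM top, 0.5% DMSO vehicle, duplicates. Readout: Fluidigm qRT-PCR of PTEN transcript; housekeeping normalization (ACTB, GAPDH, POLR2A). Gain or loss fitted relative to DMSO baseline.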

[2] = read-out: solute carrier (SLC22A1), SLC22A1 (gene 6580); experiment: LTEA_HepaRG_SLC22A1: Life Technologies and Expression Analysis (LTEA) Assay for solute carrier (SLC22A1) using HepaRG (AID 2283524); details: mRNA level, 48 h; actives raise or lower the signal
In short: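 qRT-PCR readout (TaqMan, Fluidigm arrays) of SLC22A1 transcript, normalized to three housekeeping genes; bidirectional curve fit relative to 0.5% DMSO vehicle. Differentiated human HepaRG cells, 48 h chemical exposure, top concentration 100 uM, half-log steps, eight points.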

[3] = read-out: Nuclear factor erythroid 2-related factor 2 (Homo sapiens) (UniProt Q16236); experiment: LTEA_HepaRG_NFE2L2: Life Technologies and Expression Analysis (LTEA) Assay for Nuclear factor erythroid 2-related factor 2 (NFE2L2) Transcription Factor using HepaRG (AID 2283527); details: mRNA level, 48 h; actives raise or lower the signal;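 further: TaqMan qRT-PCR transcript level normalised to ACTB GAPDH and POLR2A housekeeping genes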
In short: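 HepaRG, 48 h dosing, 8-pt half-log series from 100 uM in 0.5% DMSO, duplicates. Read-out: NFE2L2 mRNA by qRT-PCR (ACTB/GAPDH/POLR2A normalization). Bidirectional curve fit vs DMSO baseline.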

[4] = read-out: succinate dehydrogenase complex iron sulfur subunit B (SDHB), SDHB (gene 6390); experiment: LTEA_HepaRG_SDHB: Life Technologies and Expression Analysis (LTEA) Assay for succinate dehydrogenase complex iron sulfur subunit B (SDHB) using HepaRG (AID 2283528); details: mRNA level, 48 h; actives raise or lower the signal
In short: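 Readout is SDHB transcript level by qRT-PCR, normalised to three housekeeping genes and fitted bidirectionally against 0.5% DMSO vehicle. Human HepaRG cells were treated for 48 h at up to 100 uM.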

[5] = read-out: Signal transducer and activator of transcription 3 (Homo sapiens) (UniProt P40763); experiment: LTEA_HepaRG_STAT3: Life Technologies and Expression Analysis (LTEA) Assay for Signal transducer and activator of transcription (STAT3) using HepaRG (AID 2283529); details: mRNA level, 48 h; actives raise or lower the signal
In short: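 HepaRG, 48 h exposure, 8-pt half-log series (top 100 uM), 0.5% DMSO vehicle, duplicates. Readout: STAT3 transcript by Fluidigm qRT-PCR, housekeeping-normalized; bidirectional fit vs DMSO baseline.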

[6] = read-out: sulfotransferase 2A1 (SULT2A1), SULT2A1 (gene 6822); experiment: LTEA_HepaRG_SULT2A1: Life Technologies and Expression Analysis (LTEA) Assay for sulfotransferase 2A1 (SULT2A1) using HepaRG (AID 2283531); details: mRNA level, 48 h; actives raise or lower the signal
In short: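 Differentiated human HepaRG cells in serum-free induction medium were exposed for 48 h to eight half-log concentrations (top 100 uM, 0.5% DMSO). SULT2A1 mRNA was measured by qRT-PCR, normalized to ACTB, GAPDH and POLR2A, and fitted bidirectionally against DMSO.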

[7] = read-out: Transforming Growth Factor (TGFA), TGFA (gene 7039); experiment: LTEA_HepaRG_TGFA: Life Technologies and Expression Analysis (LTEA) Assay for Transforming Growth Factor (TGFA) using HepaRG (AID 2283532); details: mRNA level, 48 h; actives raise or lower the signal
In short: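 qRT-PCR read-out of TGFA transcript, normalized to three housekeeping genes, fitted bidirectionally against 0.5% DMSO baseline. Human HepaRG cultures received chemicals for 48 h at eight half-log concentrations, top 100 uM.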

[8] = read-out: Transforming Growth Factor (TGFB1), TGFB1 (gene 7040); experiment: LTEA_HepaRG_TGFB1: Life Technologies and Expression Analysis (LTEA) Assay for Transforming Growth Factor (TGFB1) Transporter using HepaRG (AID 2283533); details: mRNA level, 48 h; actives raise or lower the signal
In short: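 Differentiated human HepaRG cells in serum-free induction medium were exposed in duplicate for 48 h to eight concentrations (top 100 uM, half-log steps, 0.5% DMSO). TGFB1 mRNA was quantified by qRT-PCR, normalized to ACTB, GAPDH, POLR2A, and fitted bidirectionally against DMSO.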

TIMP1, TIMP1 (gene 7076) = experiment: LTEA_HepaRG_TIMP1: Life Technologies and Expression Analysis (LTEA) Assay for TIMP1 using HepaRG (AID 2283534); details: mRNA level, 48 h; actives raise or lower the signal
In short: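 Differentiated human HepaRG cells in serum-free induction medium were exposed 48 h to chemicals (8 half-log concentrations, top 100 uM, 0.5% DMSO). TIMP1 mRNA was quantified by TaqMan qRT-PCR, normalized to ACTB/GAPDH/POLR2A; bidirectional fit versus DMSO.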

[9] = read-out: Tumor necrosis factor receptor 1 (TNFRSF1A), TNFRSF1A (gene 7132); experiment: LTEA_HepaRG_TNFRSF1A: Life Technologies and Expression Analysis (LTEA) Assay for Tumor necrosis factor receptor 1 (TNFRSF1A) using HepaRG (AID 2283535); details: mRNA level, 48 h; actives raise or lower the signal
In short: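 Differentiated human HepaRG cells were exposed in duplicate for 48 h in serum-free induction medium to eight concentrations (top 100 uM, half-log steps, 0.5% DMSO). TNFRSF1A mRNA was quantified by qRT-PCR, normalized to ACTB, GAPDH and POLR2A, then fitted bidirectionally against DMSO.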

[10] = read-out: Thyroid Hormone Responsive (THRSP), THRSP (gene 7069); experiment: LTEA_HepaRG_THRSP: Life Technologies and Expression Analysis (LTEA) Assay for Thyroid Hormone Responsive (THRSP) using HepaRG (AID 2283536); details: mRNA level, 48 h; actives raise or lower the signal
In short: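 qRT-PCR read-out (Fluidigm TaqMan), housekeeping-normalized (ACTB/GAPDH/POLR2A). HepaRG, 48 h chemical exposure, 8-pt half-log series from 100 uM in 0.5% DMSO, duplicates. Bidirectional curve fit vs 0.5% DMSO baseline.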

[11] = read-out: Cellular tumor antigen p53 (Homo sapiens) (UniProt P04637); experiment: LTEA_HepaRG_TP53: Life Technologies and Expression Analysis (LTEA) Assay for Tumor Protein P53 (TP53) using HepaRG (AID 2283537); details: mRNA level, 48 h; actives raise or lower the signal
In short: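 Read-out is TP53 transcript level by microfluidic qRT-PCR, normalised to three housekeeping genes and fitted bidirectionally against DMSO. Human HepaRG cells received compounds for 48 h, highest concentration 100 uM.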

[12] = read-out: UDP glucuronosyltransferase (UGT1A1), UGT1A1 (gene 54658); experiment: LTEA_HepaRG_UGT1A1: Life Technologies and Expression Analysis (LTEA) Assay for UDP glucuronosyltransferase (UGT1A1) using HepaRG (AID 2283538); details: mRNA level, 48 h; actives raise or lower the signal
In short: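 Cells are plated, cultured 48 h, switched to serum-free induction medium, then dosed 48 h at eight concentrations (max 100 uM, 0.5% DMSO). RNA is isolated and UGT1A1 expression measured by qRT-PCR; changes versus DMSO are fitted in both directions.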

[13] = read-out: UDP glucuronosyltransferase (UGT1A6), UGT1A6 (gene 54578); experiment: LTEA_HepaRG_UGT1A6: Life Technologies and Expression Analysis (LTEA) Assay for UDP glucuronosyltransferase (UGT1A6) using HepaRG (AID 2283539); details: mRNA level, 48 h; actives raise or lower the signal
In short: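 Human HepaRG cells were dosed for 48 h in serum-free induction medium with 0.5% DMSO vehicle, eight-point half-log series from 100 uM, in duplicate. UGT1A6 mRNA was measured by qRT-PCR, normalized to ACTB, GAPDH, POLR2A, and fitted bidirectionally against DMSO.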

[14] = read-out: X-box binding protein 1 (XBP1), XBP1 (gene 7494); experiment: LTEA_HepaRG_XBP1: Life Technologies and Expression Analysis (LTEA) Assay for X-box binding protein 1 (XBP1) using HepaRG (AID 2283540); details: mRNA level, 48 h; actives raise or lower the signal
In short: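 Differentiated human HepaRG cells in serum-free induction medium were exposed in duplicate for 48 h to eight half-log concentrations up to 100 uM in 0.5% DMSO. XBP1 mRNA was quantified by qRT-PCR, normalised to ACTB, GAPDH and POLR2A, with bidirectional fitting against DMSO.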

[15] = LTEA_HepaRG_LDH_cytotoxicity: Cytotoxicity Assessment in the Life Technologies and Expression Analysis (LTEA) Assay (AID 2283563; active means hit-call score of the fitted dose curve at least 0.9, where 1 is the maximum)
In short: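 Differentiated human HepaRG cells, plated 48 h beforehand, were switched to serum-free induction medium and exposed for 48 h to eight half-log concentrations (top 100 uM) in 0.5% DMSO. LDH was measured in spent medium; activity was fitted relative to DMSO vehicle.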

[16] = ATG_XTT_Cytotoxicity: Cytotoxicity Assessment in the Attagene TRANS-FACTORIAL HepG2 Assay (AID 2283584; active means hit-call score of the fitted dose curve at least 0.9, where 1 is the maximum)
In short: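 HepG2 human liver cells, transiently transfected with multiple GAL4-UAS reporter units, were dosed and read at 24 h by XTT as cell number. Loss of signal was fitted relative to DMSO negative control baseline.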

[17] = read-out: solute carrier (SLCO1B1), SLCO1B1 (gene 10599); experiment: LTEA_HepaRG_SLCO1B1: Life Technologies and Expression Analysis (LTEA) Assay for solute carrier (SLCO1B1) using HepaRG (AID 2283530); details: mRNA level, 48 h; actives raise or lower the signal
In short: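 Differentiated human HepaRG cells, plated 48 h, switched to serum-free induction medium and exposed in duplicate for 48 h to 8 half-log concentrations (top 100 uM) in 0.5% DMSO. SLCO1B1 mRNA by TaqMan qRT-PCR, normalized to ACTB/GAPDH/POLR2A.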

[18] = read-out: NAD(P)H dehydrogenase [quinone] 1 (NQO1), NQO1 (gene 1728); experiment: LTEA_HepaRG_NQO1: Life Technologies and Expression Analysis (LTEA) Assay for NAD(P)H dehydrogenase [quinone] 1 (NQO1) using HepaRG (AID 2283526); details: mRNA level, 48 h; actives raise or lower the signal
In short: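 Transcript induction or suppression is quantified by qRT-PCR in human HepaRG liver cells dosed for 48 hours. Eight half-log concentrations topping at 100 uM are used, with 0.5% DMSO as vehicle and baseline.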

Measured: outcome

Sequence of Cellular tumor antigen p53 (Homo sapiens) (P04637 whole entry, looked up): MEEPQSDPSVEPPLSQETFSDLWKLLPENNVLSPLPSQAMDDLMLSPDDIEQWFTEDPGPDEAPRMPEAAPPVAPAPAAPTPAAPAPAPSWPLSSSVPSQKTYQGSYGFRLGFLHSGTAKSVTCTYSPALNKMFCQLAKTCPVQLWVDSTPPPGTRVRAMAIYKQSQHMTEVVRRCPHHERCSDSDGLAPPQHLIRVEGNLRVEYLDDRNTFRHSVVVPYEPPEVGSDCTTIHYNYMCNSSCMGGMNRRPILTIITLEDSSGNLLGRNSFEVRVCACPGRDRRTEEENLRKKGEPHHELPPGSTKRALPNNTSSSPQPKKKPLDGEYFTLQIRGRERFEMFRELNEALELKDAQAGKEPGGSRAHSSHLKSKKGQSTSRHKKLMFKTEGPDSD
Sequence of Nuclear factor erythroid 2-related factor 2 (Homo sapiens) (Q16236 whole entry, looked up): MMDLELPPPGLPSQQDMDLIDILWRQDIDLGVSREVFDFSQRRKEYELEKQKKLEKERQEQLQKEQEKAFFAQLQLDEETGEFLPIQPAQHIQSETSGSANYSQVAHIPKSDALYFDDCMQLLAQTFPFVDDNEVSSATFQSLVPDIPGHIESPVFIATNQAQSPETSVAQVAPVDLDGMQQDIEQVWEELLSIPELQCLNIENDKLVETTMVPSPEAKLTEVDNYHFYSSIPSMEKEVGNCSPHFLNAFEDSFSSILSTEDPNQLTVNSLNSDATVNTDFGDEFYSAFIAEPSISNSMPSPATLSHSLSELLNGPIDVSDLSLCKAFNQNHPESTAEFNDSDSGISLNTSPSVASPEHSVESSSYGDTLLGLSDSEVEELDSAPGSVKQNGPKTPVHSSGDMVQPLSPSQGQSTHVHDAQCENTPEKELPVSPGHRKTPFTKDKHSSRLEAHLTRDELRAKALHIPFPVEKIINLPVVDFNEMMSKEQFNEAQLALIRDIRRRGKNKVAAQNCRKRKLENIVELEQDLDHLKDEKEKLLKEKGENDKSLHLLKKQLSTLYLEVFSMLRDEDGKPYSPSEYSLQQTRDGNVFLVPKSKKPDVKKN
Sequence of Signal transducer and activator of transcription 3 (Homo sapiens) (P40763 whole entry, looked up): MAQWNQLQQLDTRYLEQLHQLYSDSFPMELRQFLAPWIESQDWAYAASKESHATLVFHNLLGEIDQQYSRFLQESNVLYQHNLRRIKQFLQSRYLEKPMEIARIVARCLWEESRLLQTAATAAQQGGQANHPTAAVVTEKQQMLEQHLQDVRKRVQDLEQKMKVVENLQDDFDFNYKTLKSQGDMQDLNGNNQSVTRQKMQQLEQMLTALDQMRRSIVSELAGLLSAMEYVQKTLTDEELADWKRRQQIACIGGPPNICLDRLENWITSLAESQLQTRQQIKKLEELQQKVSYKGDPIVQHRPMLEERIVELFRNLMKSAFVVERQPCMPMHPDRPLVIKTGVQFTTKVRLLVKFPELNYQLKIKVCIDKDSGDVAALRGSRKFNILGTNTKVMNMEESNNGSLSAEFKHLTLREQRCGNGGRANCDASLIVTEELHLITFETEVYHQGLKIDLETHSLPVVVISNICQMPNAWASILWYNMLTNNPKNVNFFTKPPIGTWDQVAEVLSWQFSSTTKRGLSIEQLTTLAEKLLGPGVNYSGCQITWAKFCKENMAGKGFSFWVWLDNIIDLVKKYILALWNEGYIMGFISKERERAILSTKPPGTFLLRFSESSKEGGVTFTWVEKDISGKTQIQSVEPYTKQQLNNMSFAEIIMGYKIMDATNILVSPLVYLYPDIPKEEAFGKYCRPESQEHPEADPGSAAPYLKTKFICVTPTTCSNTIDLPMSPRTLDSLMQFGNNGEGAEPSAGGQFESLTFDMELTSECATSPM

CCCCCCCCCCCCCCCO
inactive: [1] | [2] | [3] | [4] | [5] | [6] | [7] | [8] | TIMP1, TIMP1 (gene 7076) | [9] | [10] | [11] | [12] | [13] | [14] | [15] | [16]

Cc1ccc(O)cc1
inactive: [1] | [2] | [3] | [4] | [5] | [17] | [6] | [7] | [8] | TIMP1, TIMP1 (gene 7076) | [9] | [10] | [11] | [12] | [13] | [14] | [15]

CC(C)=CCC/C(C)=C\CO
inactive: [1] | [2] | [3] | [4] | [5] | [17] | [6] | [7] | [8] | TIMP1, TIMP1 (gene 7076) | [9] | [11] | [12] | [13] | [14] | [15] | [16]

CCOC(=O)CC(CC(=O)OCC)(OC(C)=O)C(=O)OCC
inactive: [1] | [2] | [18] | [3] | [4] | [5] | [17] | [6] | [7] | [8] | TIMP1, TIMP1 (gene 7076) | [9] | [11] | [12] | [13] | [14] | [15] | [16]
